Measurements taken from PubChem BioAssay (EPA / NIEHS).
Inconclusive results are not listed. More than one record can exist for a structure, and the calls need not agree. Calls of active or inactive are those of the source. How the source made its calls, unless noted: active means hit-call score of the fitted dose curve at least 0.9, where 1 is the maximum; inactive means score below 0.9.

Assays:
[1] = read-out: NAD(P)H dehydrogenase [quinone] 1 (NQO1), NQO1 (gene 1728); test: LTEA_HepaRG_NQO1: Life Technologies and Expression Analysis (LTEA) Assay for NAD(P)H dehydrogenase [quinone] 1 (NQO1) using HepaRG (AID 2283526); details: mRNA level, 48 h; actives raise or lower the signal
In short: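 HepaRG, 48 h post-plating → serum-free induction medium → test chemical 48 h (duplicate, 100 uM top, half-log x8, 0.5% DMSO) → RNA isolation → qRT-PCR, ACTB/GAPDH/POLR2A normalization; bidirectional curve fit vs DMSO baseline.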

[2] = read-out: Nuclear factor erythroid 2-related factor 2 (Homo sapiens) (UniProt Q16236); test: LTEA_HepaRG_NFE2L2: Life Technologies and Expression Analysis (LTEA) Assay for Nuclear factor erythroid 2-related factor 2 (NFE2L2) Transcription Factor using HepaRG (AID 2283527); details: mRNA level, 48 h; actives raise or lower the signal;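 further: TaqMan qRT-PCR transcript level normalised to ACTB GAPDH and POLR2A housekeeping genes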
In short: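 Differentiated human HepaRG cells in serum-free induction medium were exposed for 48 h to eight concentrations (top 100 uM, half-log dilutions, 0.5% DMSO), in duplicate. NFE2L2 mRNA was quantified by TaqMan qRT-PCR, normalized to ACTB, GAPDH and POLR2A, with bidirectional fitting versus DMSO.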

[3] = read-out: succinate dehydrogenase complex iron sulfur subunit B (SDHB), SDHB (gene 6390); test: LTEA_HepaRG_SDHB: Life Technologies and Expression Analysis (LTEA) Assay for succinate dehydrogenase complex iron sulfur subunit B (SDHB) using HepaRG (AID 2283528); details: mRNA level, 48 h; actives raise or lower the signal
In short: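 A human HepaRG culture in serum-free induction medium received test chemicals for 48 h over an eight-point range capped at 100 uM. SDHB expression change was quantified by qRT-PCR.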

[4] = read-out: Signal transducer and activator of transcription 3 (Homo sapiens) (UniProt P40763); test: LTEA_HepaRG_STAT3: Life Technologies and Expression Analysis (LTEA) Assay for Signal transducer and activator of transcription (STAT3) using HepaRG (AID 2283529); details: mRNA level, 48 h; actives raise or lower the signal
In short: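 Differentiated human HepaRG cells in serum-free induction medium were exposed in duplicate for 48 h to eight half-log concentrations up to 100 uM in 0.5% DMSO. STAT3 mRNA was quantified by TaqMan qRT-PCR, normalized to ACTB, GAPDH and POLR2A, and fitted bidirectionally against DMSO.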

[5] = read-out: solute carrier (SLCO1B1), SLCO1B1 (gene 10599); test: LTEA_HepaRG_SLCO1B1: Life Technologies and Expression Analysis (LTEA) Assay for solute carrier (SLCO1B1) using HepaRG (AID 2283530); details: mRNA level, 48 h; actives raise or lower the signal
In short: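 Differentiated human HepaRG cells, plated 48 h, switched to serum-free induction medium and exposed in duplicate for 48 h to 8 half-log concentrations (top 100 uM) in 0.5% DMSO. SLCO1B1 mRNA by TaqMan qRT-PCR, normalized to ACTB/GAPDH/POLR2A.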

[6] = read-out: Transforming Growth Factor (TGFA), TGFA (gene 7039); test: LTEA_HepaRG_TGFA: Life Technologies and Expression Analysis (LTEA) Assay for Transforming Growth Factor (TGFA) using HepaRG (AID 2283532); details: mRNA level, 48 h; actives raise or lower the signal
In short: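 Differentiated human HepaRG cells, plated 48 h then switched to serum-free induction medium, were exposed in duplicate for 48 h to 8-point half-log series from 100 uM in 0.5% DMSO. TGFA mRNA measured by qRT-PCR, normalized to ACTB/GAPDH/POLR2A, bidirectional fit versus DMSO.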

[7] = read-out: Transforming Growth Factor (TGFB1), TGFB1 (gene 7040); test: LTEA_HepaRG_TGFB1: Life Technologies and Expression Analysis (LTEA) Assay for Transforming Growth Factor (TGFB1) Transporter using HepaRG (AID 2283533); details: mRNA level, 48 h; actives raise or lower the signal
In short: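 Differentiated human HepaRG cells in serum-free induction medium were exposed in duplicate for 48 h to eight concentrations (top 100 uM, half-log steps, 0.5% DMSO). TGFB1 mRNA was quantified by qRT-PCR, normalized to ACTB, GAPDH, POLR2A, and fitted bidirectionally against DMSO.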

TIMP1, TIMP1 (gene 7076) = test: LTEA_HepaRG_TIMP1: Life Technologies and Expression Analysis (LTEA) Assay for TIMP1 using HepaRG (AID 2283534); details: mRNA level, 48 h; actives raise or lower the signal
In short: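 Differentiated human HepaRG cells in serum-free induction medium were exposed 48 h to chemicals (8 half-log concentrations, top 100 uM, 0.5% DMSO). TIMP1 mRNA was quantified by TaqMan qRT-PCR, normalized to ACTB/GAPDH/POLR2A; bidirectional fit versus DMSO.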

[8] = read-out: Tumor necrosis factor receptor 1 (TNFRSF1A), TNFRSF1A (gene 7132); test: LTEA_HepaRG_TNFRSF1A: Life Technologies and Expression Analysis (LTEA) Assay for Tumor necrosis factor receptor 1 (TNFRSF1A) using HepaRG (AID 2283535); details: mRNA level, 48 h; actives raise or lower the signal
In short: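 Differentiated human HepaRG cells were exposed in duplicate for 48 h in serum-free induction medium to eight concentrations (top 100 uM, half-log steps, 0.5% DMSO). TNFRSF1A mRNA was quantified by qRT-PCR, normalized to ACTB, GAPDH and POLR2A, then fitted bidirectionally against DMSO.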

[9] = read-out: Thyroid Hormone Responsive (THRSP), THRSP (gene 7069); test: LTEA_HepaRG_THRSP: Life Technologies and Expression Analysis (LTEA) Assay for Thyroid Hormone Responsive (THRSP) using HepaRG (AID 2283536); details: mRNA level, 48 h; actives raise or lower the signal
In short: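 Differentiated human HepaRG cells were exposed in duplicate for 48 h in serum-free induction medium to eight concentrations (top 100 uM, half-log steps, 0.5% DMSO). Expression was quantified by TaqMan qRT-PCR, normalized to ACTB, GAPDH and POLR2A, with bidirectional fitting against DMSO.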

[10] = read-out: Cellular tumor antigen p53 (Homo sapiens) (UniProt P04637); test: LTEA_HepaRG_TP53: Life Technologies and Expression Analysis (LTEA) Assay for Tumor Protein P53 (TP53) using HepaRG (AID 2283537); details: mRNA level, 48 h; actives raise or lower the signal
In short: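 Gain or loss of TP53 mRNA signal is scored relative to 0.5% DMSO after 48 h chemical treatment of HepaRG liver cells, tested in duplicate at eight half-log concentrations up to 100 uM.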

[11] = read-out: UDP glucuronosyltransferase (UGT1A1), UGT1A1 (gene 54658); test: LTEA_HepaRG_UGT1A1: Life Technologies and Expression Analysis (LTEA) Assay for UDP glucuronosyltransferase (UGT1A1) using HepaRG (AID 2283538); details: mRNA level, 48 h; actives raise or lower the signal
In short: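 Readout is UGT1A1 transcript level by qRT-PCR, normalized to three housekeeping genes, after 48 h chemical treatment of HepaRG cells. Concentrations ran from 100 uM down in half-log steps with 0.5% DMSO, and gain or loss relative to DMSO was fitted.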

[12] = read-out: UDP glucuronosyltransferase (UGT1A6), UGT1A6 (gene 54578); test: LTEA_HepaRG_UGT1A6: Life Technologies and Expression Analysis (LTEA) Assay for UDP glucuronosyltransferase (UGT1A6) using HepaRG (AID 2283539); details: mRNA level, 48 h; actives raise or lower the signal
In short: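 Human HepaRG cells were dosed for 48 h in serum-free induction medium with 0.5% DMSO vehicle, eight-point half-log series from 100 uM, in duplicate. UGT1A6 mRNA was measured by qRT-PCR, normalized to ACTB, GAPDH, POLR2A, and fitted bidirectionally against DMSO.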

[13] = read-out: X-box binding protein 1 (XBP1), XBP1 (gene 7494); test: LTEA_HepaRG_XBP1: Life Technologies and Expression Analysis (LTEA) Assay for X-box binding protein 1 (XBP1) using HepaRG (AID 2283540); details: mRNA level, 48 h; actives raise or lower the signal
In short: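 Differentiated human HepaRG cells in serum-free induction medium were exposed in duplicate for 48 h to eight half-log concentrations up to 100 uM in 0.5% DMSO. XBP1 mRNA was quantified by qRT-PCR, normalised to ACTB, GAPDH and POLR2A, with bidirectional fitting against DMSO.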

[14] = LTEA_HepaRG_LDH_cytotoxicity: Cytotoxicity Assessment in the Life Technologies and Expression Analysis (LTEA) Assay (AID 2283563; active means hit-call score of the fitted dose curve at least 0.9, where 1 is the maximum;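 on AC50: LDH activity released into spent culture medium as a marker of cell death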)
In short: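 Differentiated human HepaRG cells, plated 48 h beforehand, were switched to serum-free induction medium and exposed for 48 h to eight half-log concentrations (top 100 uM) in 0.5% DMSO. LDH was measured in spent medium; activity was fitted relative to DMSO vehicle.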

[15] = TOX21_p53_BLA_p2_viability: Viability Assessment in the Tox21 HCT-116 p53 Agonism Beta-lactamase Assay, Phase 2 (AID 2283591; active means hit-call score of the fitted dose curve at least 0.9, where 1 is the maximum;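 further: compound exposure lasted 16 h at 37 °C; actives lower the ATP signal meaning cytotoxicity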)
In short: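 HCT-116 p53-bla cells (4000/well) rested 5 h at 37C, then received compounds in DMSO (217-fold dilution) for 16 h at 37C, 5% CO2. After the CCF4 read, CellTiter-Glo was added; ATP luminescence was read after 30 min at room temperature.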

[16] = biological target: Cellular tumor antigen p53 (Homo sapiens) (UniProt P04637); test: TOX21_p53_BLA_p2_ratio: Tox21 HCT-116 p53 Agonism Beta-lactamase Assay, Ratio, Phase 2 (AID 2283592; active means hit-call score of the fitted dose curve at least 0.9, where 1 is the maximum)
Sequence of Cellular tumor antigen p53 (Homo sapiens) (P04637 whole entry, looked up): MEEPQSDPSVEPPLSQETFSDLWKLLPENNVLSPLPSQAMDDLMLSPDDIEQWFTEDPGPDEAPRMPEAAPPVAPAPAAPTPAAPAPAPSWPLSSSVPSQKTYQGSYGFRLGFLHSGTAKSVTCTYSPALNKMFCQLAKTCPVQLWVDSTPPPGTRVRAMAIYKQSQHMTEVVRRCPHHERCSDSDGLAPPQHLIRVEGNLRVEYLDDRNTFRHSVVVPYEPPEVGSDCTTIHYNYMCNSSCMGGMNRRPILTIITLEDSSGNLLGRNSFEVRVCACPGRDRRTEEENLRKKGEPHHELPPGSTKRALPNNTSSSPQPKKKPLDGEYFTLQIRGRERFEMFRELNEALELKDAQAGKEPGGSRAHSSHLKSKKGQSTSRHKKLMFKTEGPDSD
In short: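 HCT116 cells carrying a p53-responsive beta-lactamase reporter were plated, incubated 5 h at 37C, then dosed with compounds in DMSO (217-fold dilution) for 16 h. CCF4-AM substrate was added for 2 h at room temperature; the 460/530 nm emission ratio gave gain-of-signal activity relative to DMSO.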

[17] = TOX21_p53_BLA_p3_viability: Viability Assessment in the Tox21 HCT-116 p53 Agonism Beta-lactamase Assay, Phase 3 (AID 2283593; active means hit-call score of the fitted dose curve at least 0.9, where 1 is the maximum;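 further: cells exposed to compound for 16 h before reading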)
In short: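 HCT-116 cells (4000/well) rested 5 h at 37C, then got DMSO compounds by pin tool (217-fold dilution) for 16 h at 37C, 5% CO2. After the bla read, CellTiter-Glo was added and luminescence read at 30 min, room temperature.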

Measured: AC50

Sequence of Nuclear factor erythroid 2-related factor 2 (Homo sapiens) (Q16236 whole entry, looked up): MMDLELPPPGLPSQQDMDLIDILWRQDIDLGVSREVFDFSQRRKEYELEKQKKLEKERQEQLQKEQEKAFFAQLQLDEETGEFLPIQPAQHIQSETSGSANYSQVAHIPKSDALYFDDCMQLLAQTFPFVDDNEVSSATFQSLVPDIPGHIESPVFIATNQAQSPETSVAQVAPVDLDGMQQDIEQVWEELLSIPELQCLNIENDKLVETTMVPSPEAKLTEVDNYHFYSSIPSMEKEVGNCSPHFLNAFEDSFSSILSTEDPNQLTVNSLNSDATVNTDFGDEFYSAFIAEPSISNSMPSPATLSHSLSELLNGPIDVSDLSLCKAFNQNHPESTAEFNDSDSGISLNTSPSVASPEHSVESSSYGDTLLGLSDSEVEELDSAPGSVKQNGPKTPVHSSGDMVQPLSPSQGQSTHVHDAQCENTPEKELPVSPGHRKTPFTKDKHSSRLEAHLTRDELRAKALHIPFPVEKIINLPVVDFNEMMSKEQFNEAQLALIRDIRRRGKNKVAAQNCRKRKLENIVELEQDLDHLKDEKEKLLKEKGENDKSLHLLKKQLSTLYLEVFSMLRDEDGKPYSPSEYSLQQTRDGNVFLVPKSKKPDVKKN
Sequence of Signal transducer and activator of transcription 3 (Homo sapiens) (P40763 whole entry, looked up): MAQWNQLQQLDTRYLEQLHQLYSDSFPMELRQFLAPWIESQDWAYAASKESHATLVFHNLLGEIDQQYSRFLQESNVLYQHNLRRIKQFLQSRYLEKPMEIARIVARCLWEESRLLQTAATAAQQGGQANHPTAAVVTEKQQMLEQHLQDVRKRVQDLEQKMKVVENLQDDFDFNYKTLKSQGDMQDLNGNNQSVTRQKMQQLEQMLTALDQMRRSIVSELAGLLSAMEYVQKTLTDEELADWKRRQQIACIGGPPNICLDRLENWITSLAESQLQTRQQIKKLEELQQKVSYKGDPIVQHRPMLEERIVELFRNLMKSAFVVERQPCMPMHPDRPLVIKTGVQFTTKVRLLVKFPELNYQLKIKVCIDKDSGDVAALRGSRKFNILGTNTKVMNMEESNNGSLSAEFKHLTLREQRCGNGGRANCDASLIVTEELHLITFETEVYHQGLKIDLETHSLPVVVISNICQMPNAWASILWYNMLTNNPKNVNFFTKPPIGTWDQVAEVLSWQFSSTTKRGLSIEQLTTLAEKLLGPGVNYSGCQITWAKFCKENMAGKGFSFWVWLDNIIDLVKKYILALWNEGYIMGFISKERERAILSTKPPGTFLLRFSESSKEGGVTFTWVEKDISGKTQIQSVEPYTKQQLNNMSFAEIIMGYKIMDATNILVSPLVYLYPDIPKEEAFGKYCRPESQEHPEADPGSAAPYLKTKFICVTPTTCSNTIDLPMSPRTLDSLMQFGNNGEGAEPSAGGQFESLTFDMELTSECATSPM

CCOC(=O)C(C)OC(=O)c1cc(Oc2ccc(C(F)(F)F)cc2Cl)ccc1[N+](=O)[O-] (stereo not given)
active: [9] 28.4 µM | [11] 8.94 µM
inactive: all other assays above

O=C(Nc1ccccc1-c1ccc(Cl)cc1)c1cccnc1Cl
active: [4] 0.539 µM
inactive: all other assays above

Cn1c(-c2ccccc2)cc(-c2ccccc2)[n+]1C
active: [4] 22.5 µM | [5] 18.6 µM | TIMP1, TIMP1 (gene 7076) 82.9 µM | [8] 72.2 µM | [9] 50 µM | [10] 86.5 µM | [11] 39.9 µM | [12] 75.2 µM | [14] 66.1 µM | [16] 24.2 µM
inactive: [1] | [2] | [3] | [6] | [7] | [13] | [15] | [16] | [17]
